Source: PubChem (National Center for Advancing Translational Sciences (NCATS))
HepG2 viability: kills HepG2 cells in TGF-b inhibitor counter-screen; AID 588856; Potency, µM (top dose mostly 46.1 µM), without a hit: at the top dose activity change, negative = cytotoxicity, usual class: cytotoxic; actives 0.76% (n = 410,000); HepG2 CAGA-GFP viability, ATP luminescence, 18 h
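HepG2 CAGA-GFP cells (1000/well, DMEM with 1% FBS) received compound, then TGF-beta at 500 pg/mL final, and were incubated 18 hours at 37 degrees C. Viability was read by CellTiter-Glo luminescence. Media-only wells were set as complete cell-killing and DMSO as no toxicity.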
TGFb SMAD3 inh: inhibitors of TGF-b signaling. AID 588855. Potency, µM (titrated, usually from 46.1 µM), for the others: top-dose activity, negative = inhibition, usual class: inhibitors. HepG2 CAGA-GFP TGF-b/SMAD3 reporter, GFP fluorescence, 18 h; TGF-beta stimulated, 500 pg/mL final. actives 1.2% (n = 410,000); further: on the % scale 0 is the no-effect control and ±100 the full control effect; nearly all actives have a fitted effect of over 65% in size
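Read-out: total well GFP (ex488/em500-530) summed from mean per-cell fluorescence. Cells: HEPG2 CAGA-GFP, 1% FBS DMEM, 18 h at 37 degrees C with 500 pg/mL final TGF-beta. Unstimulated wells served as the full-inhibition control; stimulated DMSO wells = 0%.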
HT1080 IDH1KD tx: kills HT-1080 cells with IDH1 knockdown | HT-1080 IDH1 knockdown viability, ATP luminescence, 48 h | Potency, µM (titrated, usually from 46.1 µM), without a hit: at the top dose activity, negative = toxicity, actives largely listed as cytotoxic | actives 2% (n = 360,000);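 further: 0% = DMSO wells and -100% = cell-free medium wells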
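IDH1KD HT-1080 cells, 750/well, RPMI + 5% FBS; compound pinned after 2 h settling; 48 h, 37 °C; CellTiter-Glo luminescence; % activity normalised to DMSO and no-cell wells; curves fitted, classed by r2 and efficacy.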
DT40 TDP1 CPT: growth inhibition of DT40 Tdp1-/-;hTDP1 cells with camptothecin (screen for TDP1 inhibitors). chicken DT40 Tdp1-/-;hTDP1 cells + 20 nM CPT, ATP luminescence, 48 h. Potency, µM (highest dose often 46.2 µM), without a hit: top-dose activity change, negative = growth inhibition, most hits filed as inhibitors. actives 12% (n = 420,000); further: on the % scale 0 is the no-effect control and ±100 the full control effect; nearly all actives have a fitted effect of over 55% in size
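Chicken DT40 Tdp1-/- cells stably complemented with human TDP1 were seeded at 400 cells/well in medium containing 20 nM camptothecin, exposed to pin-transferred compounds, and grown at 37 °C for at least 48 hr. Viability was read as ATP luminescence.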
HT1080-NT tox: kills 2HG-producing HT-1080-NT fibrosarcoma cells; HT-1080-NT fibrosarcoma viability, CellTiter-Glo ATP luminescence, 48 h; Potency, µM (titrated, usually from 46.1 µM), for the others: at the highest dose activity, negative = less viability, most hits filed as cytotoxic; actives 1.6% (n = 360,000);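 further: NT is the 2HG producing partner of a matched IDH1 knockdown line; 0% = DMSO-treated cells and -100% = media-only wells without cells; nearly all actives have a fitted effect of over 55% in size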
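750 cells/well, RPMI + 5% FBS; 2 h settle, compound pin-transfer, 48 h at 37 degrees C. CellTiter-Glo 10 min RT, luminescence. Normalized to DMSO and media-only wells.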
TDP1 cell noCPT: qHTS for Inhibitors of human tyrosyl-DNA phosphodiesterase 1 (TDP1): qHTS in cells in absence of CPT; AID 686978, 2013; DT40 Tdp1-/- hTDP1 cells, no CPT, ATP luminescence, 48 h; actives 15% (n = 420,000); Potency, µM (highest dose often 46.2 µM), without a hit: top-dose activity change, negative = growth inhibition, hits mostly inhibitors; further: on the % scale 0 is the no-effect control and ±100 the full control effect; nearly all actives have a fitted effect of over 55% in size
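Growth kinetics read by CellTiter-Glo luminescence after ≥48 hr at 37 °C. Cells: DT40 Tdp1-/- stably carrying human TDP1, 400 per well, compound exposure in the absence of CPT (DMSO vehicle).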
Numbers without * were called inactive; ? = inconclusive; · = no result given; ! = a repeat was not active; [ ] = another dose, or the depositor's remark. Rows were chosen to be rich in hits. Some 17% of all compounds tested hit in one or more screens of this group. The call rests on the fitted dose curve; in most records, active means well fitted curve in the direction sought with a large enough effect; inconclusive means small, poorly fitted or top-dose-only effect, or another doubt; inactive means no such curve, though single readings can be large; an effect the other way counts as inactive or inconclusive. Potency means the concentration at half of the fitted maximal effect.

SMILES	HepG2 viability	TGFb SMAD3 inh	HT1080 IDH1KD tx	DT40 TDP1 CPT	HT1080-NT tox	TDP1 cell noCPT
CCOc1ccc(N(C)C(=O)C2CCN(S(=O)(=O)c3ccc4c(c3)CCCN4C(C)=O)CC2)cc1	-17.7%	?	·	?	·	?
COc1ccccc1/C=C/C(=O)/C=C/c1ccccc1O	-21.0%	?	5.8µM*	2.91µM*	6.51µM*	2.91µM*
Cc1ccc(S(=O)(=O)c2nc(-c3ccccc3F)oc2N2CCCCC2)cc1	-4.1%	?	·	?	·	14.6µM*
CCC1CN(C(=O)N2CCC(C(=O)NCc3ccc(C)o3)CC2)c2cc(C)ccc2O1 (stereo not drawn)	-1.5%	?	11.0%	16.4µM*!	17.7%	?
CSCc1cc(C(=O)NC2CC2)c(N)s1	·	·	16.1%	?	19.5%	?
CC(C)(C)C(=O)c1c(N)[nH]c(C(=O)c2ccccc2)c1-c1cc2ccccc2nc1Cl	·	·	26.5%	-2.5%	17.8%	?
Cc1cc(C)n(CCC(=O)N/N=C/c2ccc(Br)c([N+](=O)[O-])c2)n1	-11.7%	-21.5%	-25.7%	-5.0%	?	-27.9%
O=C1COc2ccc(S(=O)(=O)CCC(=O)N3CCN(c4cccc(Cl)c4)CC3)cc2N1	-3.9%	-0.9%	?	10.3µM*	?	18.4µM*
Nc1nc(SCC(=O)Nc2ccc(Cl)cc2)[nH]c(=O)c1-c1ccccc1	-0.8%	-1.8%	-17.7%	-1.0%	-21.1%	-10.2%
O=C(Nc1cc(Cl)ccc1Cl)c1ccc(-c2ccccc2)cc1	-10.5%	2.9%	-23.9%	-3.7%	-14.0%	-18.7%
O=c1[nH][nH]c2c1[C@H](c1ccc(F)cc1)O[C@H](C1CCCCC1)C2	·	·	-0.8%	-10.1%	4.6%	-29.7%
CC(=O)c1ccc(NC(=O)c2cc(C)nc3c2c(C)nn3-c2ccc(C)cc2)cc1	-21.6%	-0.4%	·	-23.5%	·	-22.6%
COc1ccc(CC(N)c2csc(NC(=O)Nc3cccc(C(F)(F)F)c3)n2)cc1 (stereo not drawn)	-113.8%	?	16.4µM*	?	18.4µM*	?
COCCNCc1nc2sc(C)c(-c3ccccc3)c2c(=O)[nH]1	-1.4%	-4.5%	-1.6%	?	5.6%	?
O=C(Nc1ccccc1)N1CCC(c2nc(-c3ccc(S(=O)(=O)N4CCOCC4)cc3)no2)CC1	-0.1%	31.2%	7.94µM*	4.11µM*	10µM*	3.26µM*
COCCn1c(CNC(=O)c2ccc(C)cc2)nc2cccnc21	-12.6%	-6.1%	·	-18.6%	·	-3.7%
O=C(C[n+]1cccc2cccc(O)c21)c1ccc(Cl)cc1	-9.1%	-27.7%	·	?	·	?
COc1ccc2c(c1)CCc1cnc(-n3ncc(C(=O)NCCCN4CCOCC4)c3C)nc1-2	·	·	·	-2.3%[9.04 µM]	·	?
O=C(CN1CCN(S(=O)(=O)c2ccc(F)c(Cl)c2)CC1)N1CCc2ccccc2C1	-7.1%	?	-1.8%	?	-1.1%	16.4µM*
COc1cccc(C(C)(O)c2nc(-c3ccoc3)cs2)c1 (stereo not drawn)	-32.2%	-10.4%	9.5%	?	21.2%	?
O=C(Nc1ccc2c(c1)OCO2)c1cc(C2CCCN(C(=O)CCCc3ccccc3)C2)on1 (stereo not drawn)	-21.7%	-23.3%	?	18.4µM*	16.4µM*	?
CCCNC(=O)Cc1c(C)n(C(=O)c2ccc(Cl)cc2)c2ccc(OC)cc12	-8.7%	0.0%	-10.6%	20.6µM*	-4.0%	?
COc1ccc2c(c1)CC/C(=C/c1ccccn1)C2=O	-38.6%	?	-22.9%	?	-22.8%	?
C=C(C)CNC(=S)N/N=C/C1=CCC2CC1C2(C)C (stereo not drawn)	-16.9%	?	7.5%	7.31µM*	3.9%	7.31µM*
COC(=O)Cc1ccc(NC(=S)N2CCN(CCO)CC2)cc1	9.7%	0.0%	6.8%	1.8%	3.8%	-1.8%
SMILES	HepG2 viability	TGFb SMAD3 inh	HT1080 IDH1KD tx	DT40 TDP1 CPT	HT1080-NT tox	TDP1 cell noCPT
Cc1cccc(C(=O)N2CCc3cc(CNC(=O)CSc4ccccc4)ccc32)c1	16.2%	43.1%	·	1.0%	·	-15.0%
O=C(CN1CCOCC1)Nc1cccc(Cl)c1Cl	11.2%	11.3%	-14.7%	-10.0%	0.9%	-11.5%
CCc1ccc(NC(=O)c2sc3nc(C)cc(C)c3c2NC(=O)c2ccccc2)cc1	-6.3%	23.9%	·	·	·	·
CCN(CC)c1ccc(NC(=O)c2ccc3c(c2)c(C)c(C)n3C)cc1	-3.2%	-22.1%	?	23.1µM*	18.4µM*	18.4µM*
CC(C)CNc1ncnc2c1ncn2[C@H]1CN(Cc2ccncc2)C[C@@H](CO)O1	3.7%	2.5%	21.9%	-24.8%	11.6%	?
Cc1cccc(NC(=S)NNC(=O)COc2ccc(Cl)cc2Cl)c1	-10.2%	-30.3%	-1.5%	6.7%	-1.1%	-14.4%
